In PubChem BioAssay (Tox21):
Records with an inconclusive call do not appear. Active and inactive are the calls of the source. Unless noted, the call rests on the fitted dose curve; in most records, active means well fitted curve in the direction sought with a large enough effect in the repeat runs; inconclusive means weak or mixed curves; inactive means no such curve, though single readings can be large; an effect the other way counts as inactive or inconclusive.

Columns and labels:
[1] = qHTS assay to identify small molecule antagonists of the estrogen receptor alpha (ER-alpha) signaling pathway using the BG1 cell line in the presence of 0.1 nM 17-beta-estradiol - cell viability counter screen (AID 1259241); further: nearly all actives have a fitted effect of over 40% in size
How it was run: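 Live-cell protease activity (CellTiter-Fluor fluorescence, 30 min) was read in the same wells after VM7Luc4E2 cells had been exposed to compounds with 0.1 nM 17beta-estradiol for 22 hr at 37C.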

[2] = qHTS assay to identify small molecule antagonists of the androgen receptor (AR) signaling pathway using the MDA cell line in the presence of 0.5 nM R1881 - cell viability counter screen (AID 1259242); further: nearly all actives have a fitted effect of over 45% in size
How it was run: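 Human breast carcinoma MDA-kb2 cells, cultured without CO2, receive compounds alongside 0.5 nM (final) R1881 agonist. After 16 hr at 37C, viability is taken as live-cell protease signal.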

[3] = qHTS assay to identify small molecule HDAC inhibitors (AID 1259364);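 further: wild-type HCT-116 cells with endogenous class I/II HDAC activity; top concentration of the series differs between compounds; nearly all actives have a fitted effect of over 45% in size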
How it was run: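 After a 2 hr compound incubation (37C, 5% CO2), HCT-116 cells seeded at 1,500/well the day before received HDAC-Glo reagent; signal read as luminescence after 30 min at room temperature.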

[4] = qHTS assay to identify small molecule HDAC inhibitors - cell viability counter screen (AID 1259365); further: series mostly up to about 92 µM; nearly all actives have a fitted effect of over 50% in size
How it was run: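 HCT-116 (wild type), 1,500 cells/well, overnight 37C/5% CO2; compound in DMSO 2hr; CellTiter-Glo 30min RT; luminescence read.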

[5] = qHTS assay to identify small molecule antagonists of the sonic hedgehog signaling (Shh) pathway - cell viability counter screen (AID 1259367); further: nearly all actives have a fitted effect of over 55% in size
How it was run: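 Fluorescence read-out (CellTiter-Fluor, 1 hr at 37C) taken after 23 hr compound treatment of 3T3 Gli1-Luc cells stimulated with conditioned medium. Cells were seeded at 2,000 per well and pre-incubated 4 hr.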

[6] = qHTS assay to identify small molecule antagonists of the sonic hedgehog signaling (Shh) pathway (AID 1259369; calls by dose curve; further: nearly all actives have a fitted effect of over 45% in size)
How it was run: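 Gli1 transcriptional reporter (firefly Luc) in NIH/3T3 background, conditioned-medium activated. 24hr exposure, luminescence endpoint.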

[7] = qHTS assay to identify small molecule agonists of the androgen receptor (AR) signaling pathway in the presence of an antagonist - cell viability counter screen (AID 1259379); further: nearly all actives have a fitted effect of over 25% in size; further: potency means the concentration at half of the fitted maximal effect
How it was run: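 Counter screen for cell viability run in parallel with the AR agonist-mode luciferase assay. MDA-kb2 cells were co-treated with nilutamide (3.0uM final) and compounds, then incubated 16 hr at 37C, and CellTiter-Fluor fluorescence was measured.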

[8] = qHTS assay to identify small molecule antagonists of the estrogen receptor beta (ER-beta) signaling pathway - cell viability counter screen (AID 1259382); further: series mostly up to about 92 µM; nearly all actives have a fitted effect of over 55% in size
How it was run: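 HEK293T ER-beta-UAS-bla, 2% charcoal-stripped FBS; compounds + 1nM E2 16 hr 37C; CellTiter-Glo luminescence, 30 min RT.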

[9] = qHTS assay to identify small molecule agonists or antagonists of the thyroid stimulating hormone receptor (TSHR) signaling pathway - wild type cell line counter screen (AID 1259384; calls by dose curve)
How it was run: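 Wild-type Hek293 cells, 800/well, 18 h at 37C, then compound with Ro20-1724 for 30 min RT. cAMP by HTRF (cAMP-d2/anti-cAMP cryptate), 1 h RT, fluorescence read. 15 concentrations, triplicates.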

[10] = qHTS assay to identify small molecule agonists of the sonic hedgehog signaling (Shh) pathway - cell viability counter screen (AID 1259366); further: nearly all actives have a fitted effect of over 50% in size; further: potency means the concentration at half of the fitted maximal effect
How it was run: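 CellTiter-Fluor fluorescence read-out, 1 hr at 37C, added after 23hr compound exposure. Cells: 3T3 Gli1-Luc, an NIH/3T3 clone with stably integrated Gli1-Luc reporter, plated 4hr before compound.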

[11] = qHTS assay to identify small molecule agonists of the sonic hedgehog signaling (Shh) pathway (AID 1259368; calls by dose curve;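 further: NIH/3T3-derived 3T3Gli1-Luc cells carrying a stable Gli1-driven firefly luciferase reporter; series mostly up to about 92 µM; nearly all actives have a fitted effect of over 15% in size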)
How it was run: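 Stable NIH/3T3 Gli1-Luc reporter clone; 24 hr cpd exposure after a 4 hr settling period; luminescence endpoint.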

[12] = qHTS assay to identify small molecule agonists of the estrogen receptor beta (ER-beta) signaling pathway - cell viability counter screen (AID 1259380); further: nearly all actives have a fitted effect of over 30% in size; further: potency means the concentration at half of the fitted maximal effect
How it was run: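 In this qHTS counter screen, HEK293T cells carrying an ER-beta/UAS beta-lactamase reporter, grown in 2% charcoal-stripped FBS, received compound for 16 hr; ATP-based CellTiter-Glo luminescence was then read after 30 min at room temperature.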

[13] = target: Thyrotropin receptor (Homo sapiens) (UniProt P16473); experiment: qHTS assay to identify small molecule antagonists of the thyroid stimulating hormone receptor (TSHR) signaling pathway (AID 1259385; calls by dose curve; further: nearly all actives have a fitted effect of over 20% in size)
Chain of Thyrotropin receptor (Homo sapiens) (P16473 whole entry, looked up): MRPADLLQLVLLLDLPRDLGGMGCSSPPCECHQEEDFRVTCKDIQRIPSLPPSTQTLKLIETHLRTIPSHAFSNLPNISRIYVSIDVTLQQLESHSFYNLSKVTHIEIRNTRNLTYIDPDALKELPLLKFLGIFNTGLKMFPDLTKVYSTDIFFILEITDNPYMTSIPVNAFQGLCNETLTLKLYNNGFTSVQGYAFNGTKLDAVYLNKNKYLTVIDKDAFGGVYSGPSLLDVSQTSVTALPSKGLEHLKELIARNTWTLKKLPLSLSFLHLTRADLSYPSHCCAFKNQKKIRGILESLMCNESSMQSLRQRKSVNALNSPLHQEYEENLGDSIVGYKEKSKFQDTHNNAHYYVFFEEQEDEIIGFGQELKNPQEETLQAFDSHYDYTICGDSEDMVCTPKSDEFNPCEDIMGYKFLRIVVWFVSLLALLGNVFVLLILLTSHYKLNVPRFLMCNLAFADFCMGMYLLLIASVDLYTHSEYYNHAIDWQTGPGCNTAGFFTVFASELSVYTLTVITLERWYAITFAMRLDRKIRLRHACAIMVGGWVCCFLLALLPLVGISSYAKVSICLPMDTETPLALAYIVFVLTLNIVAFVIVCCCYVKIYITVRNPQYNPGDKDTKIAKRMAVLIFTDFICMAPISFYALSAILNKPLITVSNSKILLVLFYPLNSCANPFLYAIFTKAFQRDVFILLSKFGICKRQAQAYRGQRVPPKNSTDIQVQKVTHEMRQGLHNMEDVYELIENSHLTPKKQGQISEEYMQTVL
How it was run: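 TSHR-HEK293 cells (800/well) plated 18 h, then compounds with Ro20-1724 and TSH at 1.5 ng/mL final, 30 min at room temperature. cAMP quantified by HTRF (cAMP-d2/anti-cAMP-cryptate, 1 h); 15 concentrations in triplicate.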

[14] = target: Androgen receptor (Homo sapiens) (UniProt P10275); experiment: qHTS assay to identify small molecule antagonists of the androgen receptor (AR) signaling pathway using the MDA cell line in the presence of 0.5 nM R1881 (AID 1259243); further: nearly all actives have a fitted effect of over 50% in size
Chain of Androgen receptor (Homo sapiens) (P10275 whole entry, looked up): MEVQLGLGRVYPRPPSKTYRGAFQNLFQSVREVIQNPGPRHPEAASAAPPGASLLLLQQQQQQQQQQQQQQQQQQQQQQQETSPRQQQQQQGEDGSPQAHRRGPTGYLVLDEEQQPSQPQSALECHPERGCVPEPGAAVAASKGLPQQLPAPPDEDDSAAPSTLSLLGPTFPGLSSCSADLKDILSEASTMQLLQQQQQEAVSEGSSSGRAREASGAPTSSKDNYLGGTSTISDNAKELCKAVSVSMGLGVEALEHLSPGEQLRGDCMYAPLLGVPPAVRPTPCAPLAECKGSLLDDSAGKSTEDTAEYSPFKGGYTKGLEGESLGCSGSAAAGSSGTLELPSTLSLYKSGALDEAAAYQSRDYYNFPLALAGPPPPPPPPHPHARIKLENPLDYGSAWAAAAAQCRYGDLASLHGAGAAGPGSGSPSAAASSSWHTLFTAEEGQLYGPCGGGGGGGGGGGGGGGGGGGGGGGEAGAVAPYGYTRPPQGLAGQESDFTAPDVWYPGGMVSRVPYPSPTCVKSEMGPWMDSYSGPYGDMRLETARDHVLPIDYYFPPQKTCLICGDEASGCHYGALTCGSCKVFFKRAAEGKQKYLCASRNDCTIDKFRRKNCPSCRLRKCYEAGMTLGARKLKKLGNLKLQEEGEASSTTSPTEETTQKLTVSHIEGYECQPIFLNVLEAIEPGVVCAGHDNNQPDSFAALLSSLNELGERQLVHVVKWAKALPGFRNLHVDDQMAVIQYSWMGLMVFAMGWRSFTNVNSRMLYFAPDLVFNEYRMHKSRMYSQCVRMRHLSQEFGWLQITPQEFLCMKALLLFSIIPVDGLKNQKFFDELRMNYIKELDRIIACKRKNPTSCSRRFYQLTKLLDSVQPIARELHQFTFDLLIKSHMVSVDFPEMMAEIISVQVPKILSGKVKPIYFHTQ
How it was run: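 Cells: MDA-kb2 (MMTV-luc). Stimulus: 0.5 nM R1881. Time: 16 hr, 37C, no CO2. Detection: ONE-Glo luminescence after 30 min at RT.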

[15] = target: Estrogen receptor beta (Homo sapiens) (UniProt Q92731); experiment: qHTS assay to identify small molecule antagonists of the estrogen receptor beta (ER-beta) signaling pathway (AID 1259378; active means well fitted inhibition curve with a large enough effect in the signal ratio in the repeat runs, not every such curve was filed as active; the % refers to the signal ratio; further: potency means the concentration at half of the fitted maximal effect)
Chain of Estrogen receptor beta (Homo sapiens) (Q92731 whole entry, looked up): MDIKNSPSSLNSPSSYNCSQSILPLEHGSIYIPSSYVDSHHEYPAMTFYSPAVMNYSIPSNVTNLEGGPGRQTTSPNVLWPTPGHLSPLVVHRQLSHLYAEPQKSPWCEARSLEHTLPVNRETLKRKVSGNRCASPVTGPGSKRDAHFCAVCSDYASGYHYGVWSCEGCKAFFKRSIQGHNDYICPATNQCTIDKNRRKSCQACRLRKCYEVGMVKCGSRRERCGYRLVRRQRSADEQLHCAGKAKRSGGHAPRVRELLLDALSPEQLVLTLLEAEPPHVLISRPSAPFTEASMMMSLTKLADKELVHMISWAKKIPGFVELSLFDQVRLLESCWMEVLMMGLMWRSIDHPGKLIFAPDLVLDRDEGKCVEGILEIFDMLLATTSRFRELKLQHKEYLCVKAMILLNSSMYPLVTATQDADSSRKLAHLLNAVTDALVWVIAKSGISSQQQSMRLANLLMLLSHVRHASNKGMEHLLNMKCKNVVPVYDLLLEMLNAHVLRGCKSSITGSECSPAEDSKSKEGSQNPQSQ
How it was run: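 ER-beta-UAS-bla HEK293T cells in 2% charcoal-stripped FBS medium treated with compound plus 1nM final 17-beta-estradiol for 16 hr at 37C. Beta-lactamase reporter read by FRET substrate fluorescence after 2 hours at room temperature.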

[16] = target: Androgen receptor (Homo sapiens) (UniProt P10275); experiment: qHTS assay to identify small molecule agonists of the androgen receptor (AR) signaling pathway in the presence of an antagonist (AID 1259381; calls by dose curve; further: nearly all actives have a fitted effect of over 15% in size)
How it was run: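 AR antagonist background: nilutamide 3.0uM final. Cell line: MDA-kb2, MMTV-driven luciferase, responsive to both AR and GR. Exposure 16hr, 37C, no CO2; ONE-Glo luminescence.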

[17] = target: Estrogen receptor beta (Homo sapiens) (UniProt Q92731); experiment: qHTS assay to identify small molecule agonists of the estrogen receptor beta (ER-beta) signaling pathway (AID 1259377; active means well fitted activation curve with a large enough effect in the signal ratio in the repeat runs, not every such curve was filed as active; the % refers to the signal ratio)
How it was run: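 Beta-lactamase reporter readout: fluorescence of LiveBLAzer B/G FRET substrate after 2 h at room temperature, following 16 h compound treatment of ER-beta-UAS-bla HEK293T cells at 37C in 2% charcoal-stripped FBS medium.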

[18] = target: Estrogen receptor (Homo sapiens) (UniProt P03372); experiment: qHTS assay to identify small molecule agonists of the estrogen receptor alpha (ER-alpha) signaling pathway in the presence of an antagonist (AID 1259383; calls by dose curve; further: top concentration of the series differs between compounds; nearly all actives have a fitted effect of over 15% in size)
Chain of Estrogen receptor (Homo sapiens) (P03372 whole entry, looked up): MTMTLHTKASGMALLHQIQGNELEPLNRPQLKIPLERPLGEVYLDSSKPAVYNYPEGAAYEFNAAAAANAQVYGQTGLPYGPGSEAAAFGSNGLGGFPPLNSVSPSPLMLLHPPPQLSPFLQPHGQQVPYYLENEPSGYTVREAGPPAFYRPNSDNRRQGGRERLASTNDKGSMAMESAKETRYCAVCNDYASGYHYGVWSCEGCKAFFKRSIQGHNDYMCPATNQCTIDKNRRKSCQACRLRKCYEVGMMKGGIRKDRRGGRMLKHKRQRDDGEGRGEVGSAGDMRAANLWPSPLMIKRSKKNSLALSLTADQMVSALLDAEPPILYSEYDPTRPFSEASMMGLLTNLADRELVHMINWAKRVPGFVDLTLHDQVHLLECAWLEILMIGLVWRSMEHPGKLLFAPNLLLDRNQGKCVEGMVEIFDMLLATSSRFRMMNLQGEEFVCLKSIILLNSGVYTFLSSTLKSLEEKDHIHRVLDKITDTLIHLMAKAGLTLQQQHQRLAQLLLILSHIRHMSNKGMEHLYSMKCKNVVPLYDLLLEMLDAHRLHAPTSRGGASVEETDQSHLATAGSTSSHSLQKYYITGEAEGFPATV
How it was run: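 ER-alpha agonism measured under antagonist challenge: 10.0nM ICI-182,780 (final) plus compound, 15 concentrations, 22hr, VM7Luc4E2 ERE-luciferase cells. Read by luminescence.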

[19] = target: Estrogen receptor (Homo sapiens) (UniProt P03372); experiment: qHTS assay to identify small molecule antagonists of the estrogen receptor alpha (ER-alpha) signaling pathway using the BG1 cell line in the presence of 0.1 nM 17-beta-estradiol (AID 1259244); further: nearly all actives have a fitted effect of over 50% in size
How it was run: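 Seeding of stripped-serum-adapted VM7Luc4E2 cells, 24 h attachment, compound transfer, then 0.1 nM final 17beta-estradiol; after 22 h incubation, ONE-Glo reagent and luminescence reading.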

[20] = qHTS assay to identify small molecule phospholipidosis (PLD) inducers (AID 1259344; active means well fitted curve in the direction sought with a large enough effect; an effect the other way counts as inactive or inconclusive)
How it was run: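 Read-out is LipidTOX Red fluorescence (ex 595/em 615) imaged in HepG2 cells after 24 h compound exposure at 37 C, with Hoechst nuclear counterstain (ex 352/em 461) allowing per-cell normalisation.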

Measured: Potency

CCOP(=S)(Oc1cnc(C(C)(C)C)nc1)OC(C)C (centres undefined)
inactive: [1] | [2] | [3] | [4] | [5] | [6] | [7] | [8] | [9]

CCNc1nc(NC(C)C)nc(OC)n1
not listed: [6] | [14] | [15] | [16] | [17] | [18] | [19] | [20]
inactive: all other assays above

COC(=O)COc1ccc(Cl)cc1Cl
inactive: [1] | [2] | [3] | [4] | [10] | [5] | [7] | [12] | [8] | [9] | [13]

CC1CCC(=O)O1 (centres undefined)
not listed: [11] | [14] | [15] | [16] | [17] | [18] | [19] | [20]
inactive: all other assays above

C[C@]1(O)CC[C@H]2[C@@H]3CCC4=CC(=O)CC[C@]4(C)[C@@]3(F)[C@@H](O)C[C@@]21C
inactive: [1] | [2] | [3] | [4] | [5] | [11] | [7] | [8] | [9] | [13]

O=NN1CCCCC1
not listed: [1] | [8] | [17] | [18] | [19] | [20]
inactive: all other assays above

COC(C)(C)C
not listed: [6] | [11] | [14] | [16] | [17] | [18] | [19] | [20]
inactive: all other assays above

Fc1ccc(C2(Cn3cncn3)OC2c2ccccc2Cl)cc1 (centres undefined)
active: [15] 30.6 µM | [12] 17.2 µM
not listed: [6] | [8] | [10] | [14] | [16] | [19] | [20]
inactive: all other assays above

COP(=S)(OC)Oc1ccc(S(N)(=O)=O)cc1
not listed: [1] | [14] | [16]
inactive: all other assays above

CC1(C)COP(Oc2ccccc2)OC1
not listed: [1] | [6] | [11] | [15] | [17] | [18] | [19] | [20]
inactive: all other assays above

CC(CC(C#N)(c1ccccc1)c1ccccc1)N(C)C (centres undefined)
active: [12] 60.8 µM
not listed: [5] | [8] | [10] | [14] | [15] | [16] | [19] | [20]
inactive: all other assays above

COc1cccc(C(=O)NN(C(=O)c2cc(C)cc(C)c2)C(C)(C)C)c1C
active: [10] 13.7 µM
not listed: [5] | [6] | [14] | [16] | [18] | [19] | [20]
inactive: all other assays above

O=[N+]([O-])c1cccc(O)c1
not listed: [8] | [14] | [15] | [16] | [17] | [18] | [19] | [20]
inactive: all other assays above

Cc1ccccc1CO[C@@H]1C[C@@]2(C(C)C)CC[C@]1(C)O2
not listed: [10] | [13] | [14] | [15] | [17] | [18] | [19] | [20]
inactive: all other assays above

CC(C(=O)c1ccccc1)N(C)C (centres undefined)
not listed: [1] | [6] | [12] | [17] | [20]
inactive: all other assays above

O=[N+]([O-])c1cc(Cl)c(Cl)c(Cl)c1
active: [7] 54 µM
not listed: [2] | [14] | [16] | [20]
inactive: all other assays above

CC(C1CC1)C(O)(Cn1cncn1)c1ccc(Cl)cc1 (centres undefined)
not listed: [6] | [10] | [14] | [16] | [17] | [18] | [19] | [20]
inactive: all other assays above
